Inconclusive results are not listed. The source made the active and inactive calls. Calls follow the shape of the dose curve; as a rule, active = well fitted cell-killing curve with a large enough effect in the repeat runs; inconclusive = weak or mixed curves; inactive = flat fitted curve, though single readings scatter.
Test: qHTS RealTime-Glo MT Cell Viability Assay in HepG2 cells - 16 hour (AID 1224885); also: nearly all actives have a fitted effect of over 50% in size
Conditions: RealTime-Glo luminescence; series mostly up to 76.8 µM; activity change, negative = cytotoxic: at the top concentration
Source text: U.S. Tox21 Program National Center for Advancing Translational Sciences [NCATS] NIH Chemical Genomics Center [NCGC] U.S. Environmental Protection Agency [EPA] National Institutes of Environmental Health Sciences [NIEHS] National Toxicology Program [NTP] U.S. Food and Drug Administration [FDA] Tox21 Assay Overview: Measure of cell viability is critical in the cell-base assay. Analysis of cell viability is necessary for the characterization of cell responses to cytotoxic drugs and environmental stress. A RealTime-Glo MT Cell Viability Assay to monitor cell viability in real time of continues cell culture during 40 hours of compound treatment was used to screen Tox21 10K library compounds in HepG2 cells. The RealTime-Glo MT Cell Viability Assay is a nonlytic, homogeneous, bioluminescent method to measure cell viability in real time using a simple, plate-based method. The assay involves adding NanoLuc luciferase and a cell-permeant prosubstrate to cells in culture. Viable cells reduce the proprietary prosubstrate to generate a substrate for NanoLuc luciferase. This substrate diffuses from cells into the surrounding culture medium, where it is rapidly used by the NanoLuc Enzyme to produce a luminescent signal. The signal correlates with the number of viable cells, making the assay well suited for cytotoxicity studies.
Tox21 Assay Protocol Summary: The mixture of HepG2 cell suspension and reagents were dispensed at 600cells/6 ul/well in 1536-well tissue culture treated black solid bottom plates using a Multidrop dispenser. After the assay plates were incubated at a 37 C/5% CO2 incubator for 5 hours, 23 nL of compounds dissolved in DMSO, positive and negative controls was transferred to the assay plate by a pintool work station. The plates were incubated at 37 C for 40 hours. The luminescence intensity were measured at 0h, 8h, 16h, 24h, 32h and 40h time points using ViewLux plate reader during compound treatment.
% is scaled to controls: 0 for no effect and ±100 for the full control effect.

Compound	activity change, negative = cytotoxic	Potency
COC(=O)c1ccc(CBr)cc1	-0.396% (inactive)	
O=C1CCCCC1Cl (stereo not given)	1.69% (inactive)	
CC[C@@H](CO)NC(=O)[C@@H]1C=C2c3cccc4[nH]cc(c34)C[C@H]2N(C)C1	-0.716% [at 35.3 µM] (inactive)	
CC(C)(O)C(Cl)(Cl)Cl	2.25% [at 35.3 µM] (inactive)	
CCCCCCCCSC(=O)Oc1cc(Cl)nnc1-c1ccccc1	0.582% (inactive)	
CCCCS(=O)(=O)Cl	1.06% (inactive)	
CCC(C)C(C)(COC(N)=O)COC(N)=O (stereo not given)	2.96% [at 35.3 µM] (inactive)	
CCCCCCCC(=O)Cl	2.15% (inactive)	
CC(=O)CN(CC(C)=O)N=O	-0.53% (inactive)	
CN(C)C1CCCCC1	0.368% (inactive)	
CCCN1CCC[C@@H]2Cc3nc(N)ncc3C[C@H]21	-2.81% [at 35.3 µM] (inactive)	
CCOC(=O)Nc1cccc(OC(=O)Nc2ccccc2)c1	2.43% (inactive)	
C=CCN1CC[C@]23CCCC[C@H]2[C@H]1Cc1ccc(O)cc13	0.389% [at 35.3 µM] (inactive)	
Cc1ccc2cc(C)ccc2c1	-0.978% (inactive)	
Brc1c(Br)c(Br)c(Br)c(Br)c1Br	-8.35% [at 6.97 µM] (inactive)	
O=P(O)(O)CN(CP(=O)(O)O)CP(=O)(O)O		inactive
CCOC1Oc2ccc(OS(C)(=O)=O)cc2C1(C)C (stereo not given)	2.16% (inactive)	
ClCC1CO1 (stereo not given)	0.105% (inactive)	
N[C@@H]1C[C@H]1c1ccccc1	0.489% [at 35.3 µM] (inactive)	
C=CCCC#N	0.764% (inactive)	

Compound	activity change, negative = cytotoxic	Potency
CC(C)(N)Cc1ccccc1Cl	8.74% [at 35.3 µM] (inactive)	
CCN(CCO)CCn1c(Cc2ccccc2)nc2c1c(=O)n(C)c(=O)n2C	4.36% [at 35.3 µM] (inactive)	
BrCC1CO1 (stereo not given)	-0.684% (inactive)	
CC#Cc1cc(C)nc(Nc2ccccc2)n1	-13.6% (inactive)	
Cc1ccc(S(=O)(=O)N[C@@H](CCCCN)C(=O)CCl)cc1	2.25% [at 35.3 µM] (inactive)	
NNCc1ccccc1	0.654% (inactive)	
CCN(CC)CCOC(=O)C(O)(c1ccccc1)c1ccccc1	6.84% [at 35.3 µM] (inactive)	
CN1COCN(Cc2cnc(Cl)s2)/C1=N\[N+](=O)[O-]	2.78% (inactive)	
C=CC=O	0.192% (inactive)	
O=C(O)C(Br)(Br)Br	-5.44% (inactive)	
BrCCc1ccccc1	-0.386% (inactive)	
CCOC(=O)NC(C)(C)Cc1ccc(Cl)cc1	0.0174% [at 35.3 µM] (inactive)	
O=C(Cl)C(Cl)Cl	1.99% (inactive)	
CC[C@H](N)c1ccccc1	-0.207% (inactive)	
CCCCCCC(=O)CCCCCC/C=C/C[C@@H](O)[C@H](O)[C@@](N)(CO)C(=O)O	1.68% [at 15.8 µM] (inactive)	
CCNc1nc(NCC)nc(SC)n1	3.5% (inactive)	
C/C=C/CC#N	-0.796% (inactive)	
ClCCCCl	0.41% (inactive)	
CC(=NC#N)N(C)Cc1ccc(Cl)nc1	4.8% (inactive)	
O=C/C=C/c1ccco1	1.78% (inactive)	
